How the values were obtained:
Experiment in all cases: log2 ratio of Biotin-Ahx-Ub-VS probe labelling (fragment/DMSO); higher = less target engagement (more negative = stronger competition), active = hit call of the paper (q ≤ 0.05, log2 ratio ≤ -1)
Details in all cases: compound concentration: 200 uM; treatment time: 3 h
OTUD6B = target: T1, OTUD6B (UniProt Q8N6M0)
T1 sequence (whole entry): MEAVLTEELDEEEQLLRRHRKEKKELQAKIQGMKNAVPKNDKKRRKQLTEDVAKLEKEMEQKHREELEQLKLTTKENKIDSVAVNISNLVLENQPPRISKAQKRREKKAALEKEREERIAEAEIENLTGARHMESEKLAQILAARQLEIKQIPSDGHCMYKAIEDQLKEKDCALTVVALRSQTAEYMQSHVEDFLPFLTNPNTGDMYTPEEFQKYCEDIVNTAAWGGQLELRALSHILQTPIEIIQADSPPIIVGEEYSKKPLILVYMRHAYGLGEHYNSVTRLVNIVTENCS
Method in brief: (§1)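 Fragment (200 µM) or vehicle was incubated for 3 h with triplicate HEK293T lysate samples of 495 µg, which were then treated with Biotin-Ahx-Ub-VS at 0.5 µM final for 1 h. Labelled DUBs were enriched on NeutrAvidin, digested with LysC and trypsin, and analysed by diaPASEF LC-MS/MS. Values are average log2 fragment/vehicle ratios from an unpaired t-test on global-median-normalised Spectronaut label-free quantities, using proteins with ≥2 unique peptides.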

OTUD7B = target: T2, OTUD7B (UniProt Q6GQQ9)
T2 sequence (whole entry): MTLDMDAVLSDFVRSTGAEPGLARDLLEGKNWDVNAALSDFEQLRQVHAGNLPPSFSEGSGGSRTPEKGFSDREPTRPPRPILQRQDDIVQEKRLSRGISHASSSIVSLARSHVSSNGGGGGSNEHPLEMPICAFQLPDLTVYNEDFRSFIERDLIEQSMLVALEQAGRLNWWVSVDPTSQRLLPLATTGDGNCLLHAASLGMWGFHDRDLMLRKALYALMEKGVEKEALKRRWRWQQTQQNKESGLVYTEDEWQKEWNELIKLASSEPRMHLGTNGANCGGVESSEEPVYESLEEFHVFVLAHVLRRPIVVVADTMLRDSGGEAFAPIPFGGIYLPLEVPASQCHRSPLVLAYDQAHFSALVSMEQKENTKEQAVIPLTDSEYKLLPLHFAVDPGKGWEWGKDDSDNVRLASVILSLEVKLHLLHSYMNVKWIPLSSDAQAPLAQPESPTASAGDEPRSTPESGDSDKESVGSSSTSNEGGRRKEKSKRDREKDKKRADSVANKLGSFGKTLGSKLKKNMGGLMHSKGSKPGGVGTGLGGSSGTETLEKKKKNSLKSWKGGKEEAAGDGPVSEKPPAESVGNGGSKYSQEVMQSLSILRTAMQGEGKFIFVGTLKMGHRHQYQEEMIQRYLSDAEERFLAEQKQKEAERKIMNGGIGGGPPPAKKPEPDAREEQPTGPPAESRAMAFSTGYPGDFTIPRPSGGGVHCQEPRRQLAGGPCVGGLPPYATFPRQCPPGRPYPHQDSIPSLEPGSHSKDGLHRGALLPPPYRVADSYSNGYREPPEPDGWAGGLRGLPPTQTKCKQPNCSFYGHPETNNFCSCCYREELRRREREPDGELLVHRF
Method in brief: as §1

PRPF8 = PRPF8 (UniProt Q6P2Q9)
Method in brief: as §1

PSMD7 = target: T3, PSMD7 (UniProt P51665)
T3 sequence (whole entry): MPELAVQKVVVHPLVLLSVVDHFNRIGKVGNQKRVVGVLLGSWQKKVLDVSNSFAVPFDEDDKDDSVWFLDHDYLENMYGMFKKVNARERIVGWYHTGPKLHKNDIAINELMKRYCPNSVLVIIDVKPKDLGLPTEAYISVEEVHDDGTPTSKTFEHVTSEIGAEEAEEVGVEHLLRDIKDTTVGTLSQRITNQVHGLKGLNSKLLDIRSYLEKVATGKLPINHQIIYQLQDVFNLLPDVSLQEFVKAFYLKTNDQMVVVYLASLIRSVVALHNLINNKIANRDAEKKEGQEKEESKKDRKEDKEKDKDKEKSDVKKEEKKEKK
Method in brief: as §1

UCHL1 = UCHL1 (UniProt P09936)
Chain of UCHL1 (P09936 whole entry, looked up): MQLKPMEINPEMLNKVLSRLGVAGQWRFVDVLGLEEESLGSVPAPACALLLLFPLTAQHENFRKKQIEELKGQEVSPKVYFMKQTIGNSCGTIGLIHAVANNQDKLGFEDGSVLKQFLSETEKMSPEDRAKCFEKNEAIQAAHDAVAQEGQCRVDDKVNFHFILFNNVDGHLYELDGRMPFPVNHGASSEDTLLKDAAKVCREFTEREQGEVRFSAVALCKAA
Method in brief: as §1

UCHL3 = target: T4, UCHL3 (UniProt P15374)
T4 sequence (whole entry): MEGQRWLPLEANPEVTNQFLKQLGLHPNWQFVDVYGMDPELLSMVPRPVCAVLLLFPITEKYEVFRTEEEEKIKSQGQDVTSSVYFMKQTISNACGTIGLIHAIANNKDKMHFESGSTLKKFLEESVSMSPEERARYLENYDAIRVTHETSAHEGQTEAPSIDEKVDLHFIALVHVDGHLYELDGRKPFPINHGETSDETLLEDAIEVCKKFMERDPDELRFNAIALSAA
Method in brief: as §1

UCHL5 = target: T5, UCHL5 (UniProt Q9Y5K5)
T5 sequence (whole entry): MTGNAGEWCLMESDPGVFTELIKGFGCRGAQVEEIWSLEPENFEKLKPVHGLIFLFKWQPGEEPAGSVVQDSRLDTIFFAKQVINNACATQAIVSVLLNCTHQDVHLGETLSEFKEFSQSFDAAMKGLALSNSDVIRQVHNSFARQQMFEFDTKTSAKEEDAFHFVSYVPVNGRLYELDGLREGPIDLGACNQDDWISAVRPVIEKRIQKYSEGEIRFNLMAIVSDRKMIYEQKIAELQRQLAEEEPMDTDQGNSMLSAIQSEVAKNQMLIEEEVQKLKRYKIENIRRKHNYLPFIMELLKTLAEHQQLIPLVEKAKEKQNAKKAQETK
Method in brief: as §1

USP10 = USP10 (UniProt Q14694)
Chain of USP10 (Q14694 whole entry): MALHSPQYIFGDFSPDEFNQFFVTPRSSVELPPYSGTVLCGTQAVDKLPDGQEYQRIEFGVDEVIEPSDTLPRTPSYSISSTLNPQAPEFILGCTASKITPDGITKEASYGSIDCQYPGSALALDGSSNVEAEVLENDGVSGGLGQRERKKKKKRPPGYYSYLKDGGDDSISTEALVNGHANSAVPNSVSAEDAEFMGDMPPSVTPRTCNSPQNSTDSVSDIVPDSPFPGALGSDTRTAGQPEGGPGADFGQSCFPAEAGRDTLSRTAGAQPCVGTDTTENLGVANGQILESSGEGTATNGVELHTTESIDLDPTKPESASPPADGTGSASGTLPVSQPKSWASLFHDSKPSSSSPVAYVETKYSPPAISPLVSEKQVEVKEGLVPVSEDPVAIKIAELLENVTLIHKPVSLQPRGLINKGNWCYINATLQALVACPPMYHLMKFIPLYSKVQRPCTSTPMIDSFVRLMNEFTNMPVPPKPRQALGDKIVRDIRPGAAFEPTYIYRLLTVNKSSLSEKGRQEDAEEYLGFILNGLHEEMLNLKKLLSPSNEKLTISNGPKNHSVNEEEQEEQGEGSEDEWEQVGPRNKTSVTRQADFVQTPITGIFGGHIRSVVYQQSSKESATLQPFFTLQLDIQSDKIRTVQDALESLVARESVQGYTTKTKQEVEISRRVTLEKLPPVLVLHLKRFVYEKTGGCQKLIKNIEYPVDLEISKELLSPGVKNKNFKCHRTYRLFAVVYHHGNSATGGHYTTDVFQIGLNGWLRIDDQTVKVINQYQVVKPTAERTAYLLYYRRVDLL
Method in brief: as §1

USP15 = target: T6, USP15 (UniProt Q9Y4E8)
T6 sequence (whole entry): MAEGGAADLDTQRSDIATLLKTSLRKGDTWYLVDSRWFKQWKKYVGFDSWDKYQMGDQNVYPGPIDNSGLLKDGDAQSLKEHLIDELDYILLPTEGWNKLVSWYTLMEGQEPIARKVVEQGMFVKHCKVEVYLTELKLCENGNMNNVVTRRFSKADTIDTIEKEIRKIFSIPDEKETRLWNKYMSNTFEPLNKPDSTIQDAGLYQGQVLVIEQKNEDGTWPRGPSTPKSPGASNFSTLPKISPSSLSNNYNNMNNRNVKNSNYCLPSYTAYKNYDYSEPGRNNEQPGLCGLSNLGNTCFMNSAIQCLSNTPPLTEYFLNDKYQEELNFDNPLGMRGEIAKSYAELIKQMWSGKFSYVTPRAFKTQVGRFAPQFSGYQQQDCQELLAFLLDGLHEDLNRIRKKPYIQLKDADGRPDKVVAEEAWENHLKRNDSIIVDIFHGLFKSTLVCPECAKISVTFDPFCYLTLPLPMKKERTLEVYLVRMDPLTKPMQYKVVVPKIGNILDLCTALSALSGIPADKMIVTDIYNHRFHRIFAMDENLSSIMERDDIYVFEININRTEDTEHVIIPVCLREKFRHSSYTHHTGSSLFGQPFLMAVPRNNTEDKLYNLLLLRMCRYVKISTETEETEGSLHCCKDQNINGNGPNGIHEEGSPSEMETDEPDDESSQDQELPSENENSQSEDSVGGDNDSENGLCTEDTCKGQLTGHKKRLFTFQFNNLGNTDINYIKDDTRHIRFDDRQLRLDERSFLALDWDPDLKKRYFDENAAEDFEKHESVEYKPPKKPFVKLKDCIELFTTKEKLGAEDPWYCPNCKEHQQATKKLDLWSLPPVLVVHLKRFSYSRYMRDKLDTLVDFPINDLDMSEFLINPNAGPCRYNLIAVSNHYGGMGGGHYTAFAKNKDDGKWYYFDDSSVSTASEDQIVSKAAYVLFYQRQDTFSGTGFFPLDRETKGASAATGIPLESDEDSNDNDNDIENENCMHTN
Method in brief: as §1

USP16 = USP16 (UniProt Q9Y5T5)
Chain of USP16 (Q9Y5T5 whole entry, looked up): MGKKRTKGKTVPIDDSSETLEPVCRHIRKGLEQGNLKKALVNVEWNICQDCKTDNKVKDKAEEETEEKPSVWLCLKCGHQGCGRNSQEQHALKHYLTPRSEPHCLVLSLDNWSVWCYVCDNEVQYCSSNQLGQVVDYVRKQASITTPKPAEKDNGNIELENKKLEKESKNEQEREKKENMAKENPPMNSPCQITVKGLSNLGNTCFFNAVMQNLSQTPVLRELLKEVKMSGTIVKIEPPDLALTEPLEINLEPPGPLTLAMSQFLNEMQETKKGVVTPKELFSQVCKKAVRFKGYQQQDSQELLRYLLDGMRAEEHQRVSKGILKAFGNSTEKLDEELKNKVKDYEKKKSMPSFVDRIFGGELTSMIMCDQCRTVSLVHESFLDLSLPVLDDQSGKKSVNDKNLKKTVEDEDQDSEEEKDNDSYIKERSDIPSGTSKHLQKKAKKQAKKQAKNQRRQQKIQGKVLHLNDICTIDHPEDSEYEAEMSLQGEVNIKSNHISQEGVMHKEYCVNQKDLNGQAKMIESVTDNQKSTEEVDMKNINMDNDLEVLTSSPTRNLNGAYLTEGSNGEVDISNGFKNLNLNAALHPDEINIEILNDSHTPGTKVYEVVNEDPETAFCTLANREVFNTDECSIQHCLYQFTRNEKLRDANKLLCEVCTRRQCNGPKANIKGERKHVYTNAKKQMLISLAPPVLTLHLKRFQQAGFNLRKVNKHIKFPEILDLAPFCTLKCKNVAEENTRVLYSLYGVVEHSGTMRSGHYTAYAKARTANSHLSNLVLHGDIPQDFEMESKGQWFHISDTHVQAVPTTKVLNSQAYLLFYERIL
Method in brief: as §1

Measured: log2 ratio of Biotin-Ahx-Ub-VS probe labelling

O=C(CCl)N1CCc2[nH]c3ccccc3c2C1
inactive: OTUD6B -0.206 | PRPF8 -0.175 | PSMD7 -0.319 | UCHL3 -0.675 | UCHL5 -0.893 | USP10 -0.119 | USP16 0.191
active: OTUD7B -1.05 | UCHL1 -1.24 | USP15 -1.46
